Pf growth 96h – inhibits malaria parasite growth, 96 h. AID 504834. P. falciparum luciferase reporter growth, 96 h. 6.9% of 320,000 active. Potency, µM (series often up to 28.7 µM), inactives show top-dose activity change, negative = inhibition, actives largely listed as inhibitors; note: potency is the fitted concentration of half-maximal effect
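P. falciparum expressing integrated firefly luciferase, in erythrocytes at 2% hematocrit, 0.05% parasitemia, incubated with compounds 96 h at 37 C, 5% CO2. Growth inhibition read as loss of luminescence; two-generation exposure targets delayed-death apicoplast inhibitors.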
FBPA Giardia inh – blocks Giardia fructose-bisphosphate aldolase activity | 0.71% of 290,000 active | AID 2451 | purified Giardia FBPA | Potency, µM (doses to about 59.6 µM), for the others: top-dose activity, negative = inhibition, hits mostly inhibitors | A8B2U2; note: potency is the fitted concentration of half-maximal effect; nearly all actives have a fitted effect of over 55% in size
Target sequence (A8B2U2 whole entry, looked up): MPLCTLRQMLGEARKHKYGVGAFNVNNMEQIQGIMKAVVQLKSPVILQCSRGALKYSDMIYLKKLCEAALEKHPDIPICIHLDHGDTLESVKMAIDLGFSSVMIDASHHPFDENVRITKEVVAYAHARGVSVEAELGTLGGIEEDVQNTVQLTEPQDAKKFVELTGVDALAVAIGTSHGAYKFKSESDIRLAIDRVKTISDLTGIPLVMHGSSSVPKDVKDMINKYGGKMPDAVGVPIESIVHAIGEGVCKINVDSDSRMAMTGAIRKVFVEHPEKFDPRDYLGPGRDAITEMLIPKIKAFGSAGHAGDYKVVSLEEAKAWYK
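40 nM FBPA preincubated 10 min at RT with compound (up to 57.5 uM final), then substrate plus GAPDH/TPI/NAD/arsenate coupling and diaphorase/resazurin added. Fluorescence read after 20 min at RT, 525/598 nm.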
Pf growth 48h – P. falciparum growth inhibition at 48 hours (one generation); 5.9% of 310,000 active; Potency, µM (doses to about 28.7 µM), for inactives: at the highest dose activity change, negative = inhibition, usual class: inhibitors; P. falciparum luciferase growth in erythrocytes, 48 h; AID 504832; note: potency is the fitted concentration of half-maximal effect
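In quantitative HTS format, infected erythrocytes bearing luciferase-reporter parasites were treated for a single generation at 37 C. Luminescence after adding detection reagent served as the growth measure.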
Sm TGR inh – blocks Schistosoma mansoni thioredoxin glutathione reductase; Q962Y6; Potency, µM (doses to about 114 µM), for inactives: at the highest dose activity change, negative = inhibition, actives largely listed as inhibitors; purified TGR, DTNB reduction, TNB absorbance 405 nm; 3% of 360,000 active; note: potency is the fitted concentration of half-maximal effect; nearly all actives have a fitted effect of over 60% in size
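First, TGR (20 nM dispensed) and NADPH were mixed with compound. Second, a 15 min room-temperature incubation followed. Third, further NADPH and then DTNB were added to start the reaction. Finally, TNB absorbance was monitored kinetically.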
HCMV inh – human cytomegalovirus inhibition. HFF cells, HCMV-luciferase reporter, 72 h; hits give low values. activity change, negative = inhibition, % at 57.5 µM. 4.5% of 410,000 active. AID 1259415; in the data active = activity change below about -60%; inconclusive = no clear call, values can overlap the other calls; inactive = above about -39%
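Two compound doses tested in HFFs infected with HCMV-luciferase, MOI 1 PFU/cell, 72 h at 37C. Lysate luminescence read with OneGlo; data normalized against buffer-only and 10uM Salinomycin inhibitor controls.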
Starred values were filed as active, the others as inactive; u = inconclusive; x = no result shown; ! = not confirmed by another sample; [ ] = remark or other dose. In the library only some 14% were active in any assay of this set; here they are far more common. Unless noted, calls come from the whole dose curve; as a rule, active = well fitted curve in the direction sought with a large enough effect; inconclusive = small, poorly fitted or top-dose-only effect, or another doubt; inactive = no such curve, though single readings can be large; an effect the other way counts as inactive or inconclusive. % is set by controls: 0 for no effect and ±100 for the full control effect.

SMILES	Pf growth 96h	FBPA Giardia inh	Pf growth 48h	Sm TGR inh	HCMV inh
COc1ccc(CN2CCC(CO)(CCOc3ccccc3)CC2)c(OC)c1C	-6.2%	-8.4%	3.7µM*	13.9%	-26.7
CC(C)CNC(=O)c1c(N)n(Cc2ccco2)c2nc3ccccc3nc12	x	-11.9%	u	31.6µM*	16.5
Nc1cc(=O)[nH]c(SCC(=O)NCCC2=CCCCC2)n1	x	x	x	x	45.3
Nc1ncnc2c1ncn2[C@@H]1O[C@H](C(=O)N(CCC2=CCCCC2)CC2CC2)[C@@H](O)[C@H]1O	x	x	x	x	-6.4
CCN(CC)C(=O)N1c2ccccc2C=Cc2ccccc21	-0.4%	1.5%	x	5.5%	-81.1*
COCCn1c(N)c(C(=O)NCc2cccs2)c2nc3ccccc3nc21	u	-16.1%	u	-2.4%	u
CCC(=O)N1CCN(c2ccccc2NC(=O)Cc2ccccc2)CC1	-2.0%	-11.2%	10.4µM*	-12.9%	-19.2
FC(F)(F)c1ccc(C2[C@H]3CN(Cc4ccc(-c5ccccc5)cc4)[C@H](c4ccccc4)C34CC2(c2cccnc2)C4)cc1 (stereo partly drawn)	0.415µM*	-0.4%	3.29µM*	-4.3%	u
COc1ccc(OC)c(NC(=O)c2ccc(NS(=O)(=O)c3c(C)noc3C)cc2)c1	u	4.5%	-16.6%	9.2%	u
Cc1ccc(CNc2nc3ccccc3c3nc(-c4cccc(C)c4)nn23)cc1	x	x	x	2.4%	118.8
Cc1ccc(CCNC(=O)CCSCc2ccccc2F)cc1	x	x	x	-0.2%	6.1
O=C1S/C(=C\c2ccc(N3CCOCC3)o2)C(=O)N1Cc1ccc(F)cc1	u	u	u	5.01µM*	x
CCC1CCCCN1CCN1C(=O)C2C(C(=O)Nc3cccc(OC)c3)C3C=CC2(O3)C1C(=O)NC1CCCCC1 (stereo not drawn)	-17.2%	8.8%	8.28µM*	-33.2%	u
CCCSc1nc(C)c2cc(C)cc(C)c2n1	u	0.4%	7.6%	u	6.6
CCCn1nc([N+](=O)[O-])c(C(C#N)c2nc3ccccc3s2)c(Cl)c1=O (stereo not drawn)	-37.4%	-0.2%	x	1.26µM*	-90.3*
O=C(Nc1cccc(Cl)c1)Nc1ccnc(-c2cccnc2)n1	-18.8%	4.7%	10.4µM*	x	u
O=C(COc1ccccc1)NC(NC(=S)Nc1ccccc1C(=O)O)C(Cl)(Cl)Cl (stereo not drawn)	22.8%	0.1%	-13.0%	-16.3%	-13.8
COCCCN1C(=O)C(CC(=O)NCc2cccs2)CC(C(=O)N(C(C)C)C(C)C)=C1C (stereo not drawn)	x	x	x	x	2.3
Cc1ccc(-c2nnc(N3CCCCC3)c3ccccc23)cc1	-24.8%	3.0%	u	0.0%	-60.8*
Cc1onc(-c2c(F)cccc2Cl)c1C(=O)N=C(N)N1CCCC1	-9.7%	-0.4%	6.3%	6.1%	-5.2
C=CCNc1nc(Cl)nc(NCc2ccco2)n1	9.28µM*	9.3%	u	-24.1%	42.1
CCCCNC(=S)Nc1ccc([N+](=O)[O-])cc1	4.7%	1.3%	u	u	-75.4*
Cc1ccc(NC(=O)c2cc(S(=O)(=O)N3CCc4ccccc43)ccc2F)cc1Cl	x	x	x	6.5%	13.5
COc1cc(C(CCN2CCCC2)c2c(OC)cc(OC)c3ccc(=O)oc23)cc(OC)c1OC (stereo not drawn)	10.4µM*	2.2%	u	-20.8%	0.9
CCN(CC)CCCC(C)n1c(-c2ccccc2)nc2c(N3CCOCC3)nc(C)nc21 (stereo not drawn)	x	6.2%	x	x	x
SMILES	Pf growth 96h	FBPA Giardia inh	Pf growth 48h	Sm TGR inh	HCMV inh
Cc1cccc(C)c1NC(=O)C1(C)CSCC(=O)N1CCOc1ccccc1 (stereo not drawn)	x	x	x	x	2.3
CON(C)C(=O)/C=C/[C@H](CC1CCCC1)NC(=O)C(F)(F)F	x	x	x	x	-9.6
N/C(=N\OC(=O)c1ccc(Cl)cc1Cl)c1cccnc1	4.65µM*	0.4%	-36.2%	0.0%	107.9
CCNC(=S)Nc1cc(C(=O)N2CCCC2)ccc1N1CCCC1	-19.0%	-2.1%	4.5%	9.0%	u
COc1cc(OC)c2ccc(=O)oc2c1C(CC(=O)N1CCCCC1)c1ccc2c(c1)OCO2 (stereo not drawn)	x	1.5%	x	x	x
COc1ccc(C(C)=O)cc1COc1ccc(-n2cnnn2)cc1	x	-4.0%	-13.1%	20µM*	28.9
Cc1cc(C)c2nc3nc(C)c(C)cc3c(N)c2c1	u	-8.1%	4.15µM*	x	-98.8*
CCOC(=O)c1nnn(-c2nonc2N)c1CS(=O)(=O)c1ccccc1	11.7µM*	2.2%	1.1%	3.0%	-37.2
CC(C)CNC(=O)c1c(N)n(/N=C/c2cccnc2)c2nc3ccccc3nc12	3.29µM*	5.5%	6.5%	6.7%	x
CC(=O)N1CCOc2cc(S(=O)(=O)Nc3c(C)cccc3C(C)C)c(Cl)cc21	5.22µM*	x	8.28µM*	79.4µM*	7.4
Cc1noc(C)c1-c1ccc2ncnc(N(C)C)c2c1	x	-5.6%	x	x	x
CCCNC(=O)c1c(N)n(Cc2ccco2)c2nc3ccccc3nc12	x	-1.2%	u	-6.8%	x
Cc1cc(C)c(NC(=S)NC(NC(=O)c2ccccc2)C(Cl)(Cl)Cl)c(C)c1 (stereo not drawn)	-7.7%	-5.4%	3.29µM*	1.7%	u
Cc1ccc(C(=O)N2CCN(S(=O)(=O)c3ccc(C)cc3)CC2)cc1	13.1µM*	2.1%	-17.2%	x	-29.2
O=C(NCCc1ccc(Cl)cc1)c1ccc(CS(=O)Cc2ccccc2Cl)o1 (stereo not drawn)	u	x	-1.0%	31.6µM*!	-65.9*!
Cc1ccc(S(=O)(=O)N(C)c2ccc(C(=O)Nc3cccnc3)cc2)cc1	10.4µM*	x	-17.8%	-10.3%	-11.1
CC(NC(=O)c1cccs1)C1CCCO1 (stereo not drawn)	u	-1.5%	25.9%	-4.0%	73.9
O=C(Nc1cccc(Cl)c1)Nc1cccc(Cl)c1	-16.9%	-7.1%	3.7µM*	-8.1%	u
CC1(O)CCN2C(=O)CCc3cccc1c32 (stereo not drawn)	u	x	-13.6%	-19.3%	-61.2*
CCCN(CCC)CCN1C(=O)C2C(C(=O)Nc3ccc(C)cc3)C3C=CC2(O3)C1C(=O)NC1CCCCC1 (stereo not drawn)	u	-9.4%	u	-22.3%	1.3
COc1ccc(CCNc2ncnc3c2[nH]c2cc(OC)c(OC)cc23)cc1OC	1.85µM*	-3.1%	u	-13.7%	-28.4
CC1CC(C)CN(C(C(=O)NC2CCCCC2)c2ccnc3ccccc23)C1 (stereo not drawn)	x	x	x	x	-21.0
